# Measured values published in PubChem BioAssay (EPA / NIEHS).
# Values joined by “and” are separate entries in the source; they are usually repeats but may differ in a detail not shown here. Equal entries are not always repeated. Results filed as inconclusive are left out. More than one record can exist for a structure, and the calls need not agree. Active and inactive are the calls of the source. How the source made its calls, unless noted: active means hit-call score of the fitted dose curve at least 0.9, where 1 is the maximum; inconclusive means response in the unintended direction; inactive means score below 0.9.
# What was measured:
# [1] = UKN5_HCS_SBAD2_cell_viability: Viability Assessment in the University of Konstanz (UKN) Leist Lab Neurite Outgrowth Assay in human iPSC-derived immature Dorsal Root Ganglia Neurons (UKN5) (AID 2284056; active means hit-call score of the fitted dose curve at least 0.9, where 1 is the maximum; inactive means score below 0.9)
# Outline: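 iPSC-derived immature peripheral neurons (SBAD2) seeded on Matrigel with CHIR99021, SU5402 and DAPT, dosed 1 h later for 24 h. Viability from Hoechst H-33342 and calcein-AM live staining, high-content imaging; bidirectional fit versus DMSO.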
# [2] = CCTE_Shafer_MEA_dev_LDH: CCTE's Lactate Dehydrogenase Assay for Cytotoxicity in the Neural Network Formation Assay, Shafer Lab (AID 2284068);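 further: exposure for twelve days from plating with re-dosing on DIV 5 and 9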
# Outline: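 Cytotoxicity companion to network-formation recordings: rat cortical neurons received compound over 12 days of development, re-dosed at DIV 5 and 9 feeds. Viability was inferred from LDH enzyme activity relative to DMSO.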
# [3] = CCTE_Shafer_MEA_acute_AB: CCTE's Alamar Blue Assay for Cytotoxicity in the Neural Acute Assay, Shafer Lab (AID 2284069);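 further: active compounds lower the viability signal compared with DMSO wells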
# Outline: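 Metabolic activity in chemically exposed rat cortical neurons (MEA cultures, day 13/15 post-plating) measured via CellTiter Blue resazurin reduction, 544/590 nm fluorescence; fitted relative to DMSO, with signal loss indicating reduced viability.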
# [4] = UKN5_HCS_SBAD2_neurite_outgrowth: University of Konstanz (UKN) Leist Lab Neurite Outgrowth Assay in human iPSC-derived immature Dorsal Root Ganglia Neurons (UKN5) (AID 2284070; active means hit-call score of the fitted dose curve at least 0.9, where 1 is the maximum; inactive means score below 0.9); settings: actives raise or lower the signal
# Experimental: UKN5_HCS_SBAD2 is a cell-based, multiplexed-readout assay screening for neurite outgrowth and cell viability that uses SBAD2 (peripheral neurons differentiated from iPSC), a human peripheral nervous system cell line, with measurements taken at […] after chemical dosing in a microplate: 96-well plate. UKN5, also referred to as PeriTox, is an assay that uses human iPSC line SBAD2 as a model of peripheral neurons. Following 24 hr chemical exposures in multi-well plates, neurite area is evaluated as a marker of neurite outgrowth using high-content imaging of cells stained with calcein-AM. Cell viability is assessed using stain Hoechst H-33342.UKN5_HCS_SBAD2_neurite_outgrowth is an assay component measured from the UKN5_HCS_SBAD2 assay. It is designed to make measurements of neurite outgrowth, a form of morphology reporter, as detected with Fluorescence intensity signals by HCS Fluorescent Imaging.The assay endpoint UKN5_HCS_SBAD2_neurite_outgrowth was analyzed with bidirectional fitting relative to DMSO as the negative control and baseline of activity. Using a type of morphology reporter, gain or loss-of-signal activity can be used to understand developmental effects. To generalize the intended target to other relatable targets, this assay endpoint is annotated to the neurodevelopment intended target family, where the subfamily is neurite outgrowth.
# The previously differentiated immature peripheral neurons are thawed and seeded on Matrigel coated plates (1:40 diluted) in 75 ul medium composed of 75% N2-S medium and 25% KSR medium, supplemented with CHIR99021 (1.5 uM), SU5402 (5 uM) and DAPT (gamma-Secretase inhibitor IX, 5 uM) at a density of 100.000 cells/cm2. One hour after seeding, treatment compounds are added to the cells in 25 ul of similar to culture medium in which cells were seeded. 23 h after toxicant application, cells are live-stained with H-33342 and calcein-AM and incubated for 60 min. After 24 h of treatment (including staining), the cells are imaged using a high-content microscope (Cellomics VTI Array Scan).
# [5] = CCTE_Shafer_MEA_dev_mutual_information_norm: CCTE's Neural Network Formation Assay for Mutual Information Normalization, Shafer Lab (AID 2284091; active means hit-call score of the fitted dose curve at least 0.9, where 1 is the maximum; inactive means score below 0.9;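 on AC50: mutual information between electrodes summarised as area under curve across four recording days; potency is for a decrease in mutual information relative to DMSO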)
# Outline: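 Exposure of primary rat cortical neurons began at plating and ran to DIV 12, with full media and treatment renewal after DIV 5 and 9 recordings. Mutual information AUC (DIV 5–12) was analysed for loss versus DMSO.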
# [6] = CCTE_Shafer_MEA_dev_correlation_coefficient_mean: CCTE's Neural Network Formation Assay for Mean Correlation Coefficient, Shafer Lab (AID 2284093; active means hit-call score of the fitted dose curve at least 0.9, where 1 is the maximum; inactive means score below 0.9;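 on AC50: well mean pairwise spike train correlation integrated as AUC over recording days 5 to 12; potency fitted for loss of correlation relative to DMSO vehicle wells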)
# Outline: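 Read-out: well-mean correlation coefficient of spike trains between electrode pairs, collapsed over four recording days as trapezoidal area-under-the-curve. Developing rat cortical neuron networks grown on MEAs received test chemical continuously from plating.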
# [7] = UKN2_HCS_IMR90_neural_migration: University of Konstanz (UKN) Leist Lab Neural Crest Cell Migration Assay in human induced IMR90 Pluripotent Stem Cells (UKN2) (AID 2284204; active means hit-call score of the fitted dose curve at least 0.9, where 1 is the maximum; inactive means score below 0.9); settings: actives raise or lower the signal
# Outline: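 Using a 96-well stopper format with PLO/laminin/fibronectin coating, neural crest cells from iPSC migrate in cytokine-supplemented N2-S medium; after 24 h, chemicals are applied for a further 24 h, then cells are imaged after dye staining.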
# [8] = UKN4_HCS_LUHMES_neurite_outgrowth: University of Konstanz (UKN) Leist Lab Neurite Outgrowth Assay in human LUHMES cells (UKN4) (AID 2284206; active means hit-call score of the fitted dose curve at least 0.9, where 1 is the maximum; inactive means score below 0.9); settings: actives raise or lower the signal
# Outline: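 Neurite area in dopaminergic-model LUHMES neurons is measured by high-content imaging of calcein-AM after 24 h treatment starting shortly after day-2 replating; Hoechst staining tracks viability.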
# [9] = CCTE_Shafer_MEA_dev_AB: CCTE's Alamar Blue Assay for Cytotoxicity in the Neural Network Formation Assay, Shafer Lab (AID 2284083);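 further: twelve days of exposure from plating with re-dosing on DIV 5 and 9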
# Outline: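 Fluorescent resazurin reduction serves as the viability read-out, with DMSO as negative control and baseline. Cells were primary rat cortical neurons grown on MEA plates and dosed from day 0 to day 12, treatment renewed on DIV 5 and 9.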
# [10] = CCTE_Shafer_MEA_acute_LDH: CCTE's Lactate Dehydrogenase Assay for Cytotoxicity in the Neural Acute Assay, Shafer Lab (AID 2284086);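 further: active means LDH release rises above DMSO vehicle level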
# Outline: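 Cytotoxicity readout: spectrophotometric LDH activity in supernatant of rat primary cortical neurons, post-plating day 13 or 15, sampled after 40 min compound exposure; signal gain relative to DMSO baseline.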
compound,measurement,setting,value
CCOC(=O)CC(SP(=O)(OC)OC)C(=O)OCC (stereo unspecified),outcome,[1],inactive
same,outcome,[2],inactive
same,outcome,[3],inactive
same,outcome,[4],inactive
same,outcome,[5],inactive
same,outcome,[6],inactive
same,outcome,[7],inactive
same,outcome,[8],inactive
CCOP(=O)(NC(C)C)Oc1ccc(SC)c(C)c1 (stereo unspecified),AC50,[2],51 µM (active)
same,outcome,[2],inactive
same,outcome,[3],inactive
same,outcome,[9],inactive
same,outcome,[10],inactive
same,AC50,[5],36300 nM (active)
same,outcome,[5],inactive
same,AC50,[6],90.9 µM (active)
same,outcome,[6],inactive
same,outcome,[7],inactive
CCCSP(=O)(OCC)Oc1ccc(Br)cc1Cl (stereo unspecified),AC50,[2],1.79 µM (active)
same,outcome,[9],inactive
same,outcome,[5],inactive
same,outcome,[6],inactive
O=[N+]([O-])c1cc(C(F)(F)F)c(Cl)c([N+](=O)[O-])c1Nc1ncc(C(F)(F)F)cc1Cl,AC50,[2],0.871 µM (active)
same,outcome,[3],inactive
same,AC50,[9],1.01 µM (active)
same,outcome,[10],inactive
same,AC50,[5],328 nM (active)
same,AC50,[6],0.65 µM (active)
same,AC50,[7],638 nM (active)
CC(=NC#N)N(C)Cc1ccc(Cl)nc1,outcome,[1],inactive
same,outcome,[3],inactive
same,outcome,[4],inactive
same,outcome,[9],inactive
same,outcome,[5],inactive
same,outcome,[6],inactive
same,outcome,[7],inactive
same,outcome,[8],inactive
CCOP(=S)(OCC)OC(Cl)C(Cl)(Cl)Cl (stereo unspecified),AC50,[2],31 µM (active) and 21.4 µM (active)
same,AC50,[9],30.7 µM (active) and 17.8 µM (active)
same,AC50,[5],15.9 µM (active) and 18 µM (active)
same,AC50,[6],21.2 µM (active) and 17.8 µM (active)
same,outcome,[7],inactive
COc1cc(OC)nc(Sc2cccc(Cl)c2C(=O)O)n1,outcome,[3],inactive
same,outcome,[10],inactive
CCOP(=O)(OCC)Oc1cc(C)nc(C(C)C)n1,outcome,[2],inactive
same,outcome,[9],inactive
same,outcome,[5],inactive
same,outcome,[6],inactive
same,outcome,[7],inactive
FC(F)C(F)(F)OCC(Cn1cncn1)c1ccc(Cl)cc1Cl (stereo unspecified),outcome,[3],inactive
CCCCSP(=O)(SCCCC)SCCCC,AC50,[2],27.3 µM (active) and 49.9 µM (active)
same,AC50,[9],50 µM (active) and 63.1 µM (active)
same,AC50,[5],29.3 µM (active) and 18.4 µM (active)
same,AC50,[6],29.6 µM (active) and 35 µM (active)
same,outcome,[7],inactive
CCCSP(=O)(OCC)SCCC,AC50,[2],15.7 µM (active) and 15.4 µM (active)
same,AC50,[9],20.6 µM (active) and 18.7 µM (active)
same,AC50,[5],9.23 µM (active) and 14.7 µM (active)
same,AC50,[6],15.8 µM (active) and 20.4 µM (active)
same,outcome,[7],inactive
COP(=O)(OC)OC(Br)C(Cl)(Cl)Br (stereo unspecified),AC50,[2],6.64 µM (active) and 17.1 µM (active)
same,AC50,[9],7.73 µM (active) and 16.4 µM (active)
same,AC50,[5],4.85 µM (active) and 13 µM (active)
same,AC50,[6],8.49 µM (active) and 16 µM (active)
same,AC50,[7],25400 nM (active)
Cc1ccn2nc(S(=O)(=O)Nc3c(F)cccc3F)nc2n1,outcome,[3],inactive
same,outcome,[10],inactive
CC(Oc1cccc(Cl)c1)C(=O)O (stereo unspecified),outcome,[2],inactive
same,outcome,[5],inactive
same,outcome,[6],inactive
O=C(O)c1cc(Oc2ccc(C(F)(F)F)cc2Cl)ccc1[N+](=O)[O-],outcome,[10],inactive
N#CSCSC#N,outcome,[3],inactive
same,outcome,[10],inactive
CC(COc1ccc(Oc2ccccc2)cc1)Oc1ccccn1 (stereo unspecified),outcome,[3],inactive
CNC(=O)ON=C(SC)C(=O)N(C)C,outcome,[10],inactive
CCCOCC(=Nc1ccc(Cl)cc1C(F)(F)F)n1ccnc1,outcome,[3],inactive
same,outcome,[10],inactive
CN1COCN(Cc2cnc(Cl)s2)C1=N[N+](=O)[O-],outcome,[2],inactive
same,outcome,[10],inactive
same,outcome,[5],inactive
same,outcome,[6],inactive
CCc1cnc(C2=NC(C)(C(C)C)C(=O)N2)c(C(=O)O)c1 (stereo unspecified),outcome,[3],inactive
CC(C)[C@H](C(=O)O[C@H](C#N)c1cccc(Oc2ccccc2)c1)c1ccc(Cl)cc1,outcome,[2],inactive
same,AC50,[9],0.0209 µM (active)
same,AC50,[5],189 nM (active)
same,AC50,[6],0.564 µM (active)
C[N+]1(C)CCCCC1,outcome,[3],inactive
same,outcome,[9],inactive
same,outcome,[10],inactive
same,outcome,[5],inactive
same,outcome,[6],inactive
C#CCC1=C(C)C(OC(=O)C2C(C=C(C)C)C2(C)C)CC1=O (stereo unspecified),outcome,[9],inactive
same,outcome,[10],inactive
same,AC50,[5],303 nM (active)
same,AC50,[6],3 µM (active)
Nc1c(Cl)cc([N+](=O)[O-])cc1Cl,outcome,[3],inactive
same,AC50,[10],10.5 nM (active)
CN(C)NC(=O)CCC(=O)O,outcome,[3],inactive
CCOP(=O)(SC(C)CC)N1CCSC1=O (stereo unspecified),AC50,[2],50 µM (active)
same,outcome,[5],inactive
same,outcome,[6],inactive
